S1P3 antag-1: S1P3 receptor antagonists, primary screen, cell-based. Sphingosine 1-phosphate receptor 3 (Homo sapiens), Q99500. CHO S1P3 NFAT-BLA reporter, FRET fluorescence, antagonist mode. inhibition, % at 4.98 µM. hit rate 0.27% among 170,000. AID 485, 2006;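 active = inhibition above the plate cutoff, the mean inhibition of test wells on that plate plus 3 SD, cut at about 28% in these data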;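 also: cells challenged with S1P at its EC80 of 0.8 µM; blue over green emission ratio from cleaved BLA substrate after 4 h stimulation; 0% = S1P-stimulated wells and 100% = unstimulated DMSO-only wells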
EP2 antag: human EP2 receptor antagonists, primary screen, TR-FRET cAMP, C6 glioma cells; Prostaglandin E2 receptor EP2 subtype (Homo sapiens), P43116; C6 glioma cells expressing human EP2; cells stimulated with saturating PGE2; inhibition, % at 25 µM; hit rate 0.52% among 260,000; AID 1422, 2008;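 active = percent inhibition above 40 after rounding to a whole number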;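 also: rat C6 glioma host cells with rolipram phosphodiesterase inhibitor present; the protocol text gives 20 µM as final concentration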
EP2 modulator: EP2 receptor modulators, cAMP readout, primary screen, cell-based, HTRF cAMP, PGE2 stimulation; induction, % at 25 µM; Prostaglandin E2 receptor EP2 subtype (Homo sapiens), P43116; EP2-expressing cells, cAMP HTRF FRET, PGE2 co-stimulation; hit rate 0.83% among 260,000;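 active = compounds whose cAMP rise, as percent of the full-agonist control response, exceeds 60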;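 also: rat C6 glioma line stably carrying human EP2 under a CMV promoter; the protocol text gives 20 µM as final concentration; 100% = response of wells given 1 µM PGE2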
Cl transport mod: KCC2 cotransporter modulators, thallium flux, primary screen, cell-based, HEK293 KCC2, FluoZin-2 fluorescence, MLSMR; AID 1456, 2008; hit rate 2.2% among 190,000; B-score of Tl+ flux slope (higher = more flux/activation; lower = inhibition) at 10 µM; KCC2 cells, thallium flux FluoZin-2 fluorescence; Solute carrier family 12 member 5 (Homo sapiens), Q9H2X9;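 active = thallium flux slope and its plate-corrected score both differing from the plate sample mean at a set confidence after two filtering rounds, in either direction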;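 also: slope of fluorescence scaled to starting intensity during 10 to 20 s after thallium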
S1P3 antag-2: S1P3 receptor antagonists, retest, confirmation, cell-based; shares compounds with S1P3 antag-1; CHO S1P3 NFAT-BLA reporter, FRET, antagonist mode; inhibition, % at 4.98 µM; hit rate 30% among 240;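 active = inhibition above the hit threshold that was computed for the earlier primary screen, cut at about 30% in these data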;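 also: 0% = S1P-stimulated wells and 100% = unstimulated DMSO-only wells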
* = called active by the depositor; i = inactive; . = not tested or not shown. Sampled rows, rich in hits. Any-hit rate of the full collection: about 3.1%.

SMILES | S1P3 antag-1 | EP2 antag | EP2 modulator | Cl transport mod | S1P3 antag-2
O=C(N/N=C1/CCCc2ccccc21)c1cc([N+](=O)[O-])cc([N+](=O)[O-])c1 | -5 | 0 | -15 | 1.5 | .
O=C(CSCc1ccc(Cl)cc1)Nc1ccccc1O | -15 | 15 | -18 | 0.11 | .
CCc1ccc2nc(SCC(=O)NCC3CCCO3)c(C#N)cc2c1 (configuration not stated) | -11 | 6 | -26 | -0.09 | .
CCOC(=O)N=Nc1c2ccccc2c2nc3no[nH]c3nc12 | 31* | 18 | -70 | 3.5 | 109*
CCc1nnc(SCCSc2nnc(CC)n2N)n1N | . | 5 | 17 | 0.42 | .
COC(=O)C(C)(C)ONC(=O)Nc1ccccc1Br | 8 | 5 | -17 | 0.99 | .
C/C(Cn1nnc2ccccc21)=N\NC(=O)c1cccc(Br)c1 | 29* | 3 | 11 | 0.57 | -6
C/C(=N\NC(=S)NCc1ccccc1)c1ccc2c(c1)OCCO2 | 16 | 8 | 14 | 1.9 | .
CCc1nnc(NC(=O)CSc2nc3cc4c(cc3cc2C)OCO4)s1 | . | 16 | 54 | . | .
Cc1cccc(OCC(=O)Nc2ccc3c(c2)nc(CN2CCCCC2)n3C)c1 | 30* | 2 | 0 | -0.27 | -11
C=CC[n+]1ccc(/C=C2\C=Cc3cc(C)ccc3N2CC)c2ccccc21 | 30* | 8 | -57 | -0.58 | 39*
CCC(O)C1CCN(C(=O)c2cc(COc3ccc4ncccc4c3)on2)CC1 (configuration not stated) | 33* | 23 | -73 | -0.13 | 8
COc1ccc(CCNC(=O)[C@H]2C[C@@H](c3cccs3)NS(=O)(=O)N2C)cc1OC | . | . | -23 | . | .
O=C(N/N=C/c1ccc(O)cc1)c1cc(C23CC4CC(CC(C4)C2)C3)[nH]n1 | 31* | 18 | -22 | 0.21 | 35*
CN1CCc2c(n(CC(O)CN3CCN(CCO)CC3)c3ccccc23)C1=O (configuration not stated) | 41* | 6 | 35 | 0.1 | -9
CC(C)C(=O)NC(=S)Nc1ccc(S(=O)(=O)Nc2nccs2)cc1 | 28* | 2 | -16 | -0.56 | -20
O=C(N/N=C/c1ccc(O)cc1)Nc1cccc2nsnc12 | 31* | 5 | -26 | 0.88 | 4
N#Cc1c(-c2ccccc2)nc(SCC(=O)Nc2ccccc2F)[nH]c1=O | -24 | 20 | 37 | -1.3 | .
C=CCNC(=S)Nc1ccc(Cl)c(S(=O)(=O)N2CCOCC2)c1 | 70* | 7 | -31 | -0.065 | -11
O=C(NC(Nc1nc2ccc([N+](=O)[O-])cc2s1)(C(F)(F)F)C(F)(F)F)c1ccccc1Cl | 70* | 6 | 6 | 0.81 | 53*
Cc1ccc(C(=O)NC(=S)Nc2cccc(NC(=O)c3ccccc3)c2)cc1[N+](=O)[O-] | -7 | 13 | -83 | 1.4 | .
O=C(CCCOc1ccccc1)Nc1nc2ccccc2[nH]1 | -9 | 4 | -82 | -0.13 | .
O=C(Nc1ccccc1)C(c1ccccc1)C1CCCC1 (configuration not stated) | 52* | 1 | 5 | -0.64 | 48*
CCOc1ccccc1NC(=O)c1sc(NC(=O)c2ccc(C)cc2)c(C(=O)OC)c1C | . | 1 | -27 | . | .
O=C(N/N=C/c1ccc(-c2cccc(C(F)(F)F)c2)o1)c1ccccc1Br | . | 20 | -38 | . | .
SMILES | S1P3 antag-1 | EP2 antag | EP2 modulator | Cl transport mod | S1P3 antag-2
CCCn1c(SCC(=O)Nc2c(C)cccc2C)nnc1-c1ccco1 | . | 10 | 6 | . | .
CCn1c(COc2cccc3ccccc23)nnc1SCC#N | . | 9 | -52 | . | .
Cc1ccc(NC(=O)C2(c3ccc([N+](=O)[O-])cc3)CCCC2)cc1 | 48* | 5 | -11 | -0.35 | 50*
CCOc1ccc(C(=O)c2cc([N+](=O)[O-])ccc2N2CCOCC2)cc1 | 33* | 12 | 0 | 0.12 | 19
O=C(c1cc(COc2c(F)cccc2F)on1)N1CCC(c2ccccc2F)C1 (configuration not stated) | -21 | 5 | 9 | -3 | .
CCC1=NN2C(=N)/C(=C/c3cc(C)n(Cc4ccccc4)c3C)C(=O)N=C2S1 | -7 | 15 | -41 | 2.1 | .
COc1ccc(F)cc1S(=O)(=O)N1CCN(c2ccccc2)CC1 | . | 10 | -99 | . | .
CCc1ccc2[nH]c(=O)c(CN(Cc3ccco3)Cc3nnnn3Cc3ccc(F)cc3)cc2c1 | . | 9 | -8 | . | .
Cc1cccc(Cn2nc(C(C)(C)C)cc2C(=O)Nc2ccc(F)cc2)c1 | 37* | 5 | 21 | -0.21 | 53*
CCc1nn(CC(=O)N2CCOCC2)c(=O)c2cc3occc3n12 | . | 5 | -42 | . | .
CSc1ccccc1C(=O)NCCOc1cccc(C)c1 | 39* | 9 | -34 | 1.2 | -5
Cc1cc(NNC(=O)Nc2cccc(Cl)c2)nc2c1c(C)nn2C | 32* | 7 | -9 | -1.4 | 14
CCCNC(=O)Cn1cnc2sc(C(=O)N3CCN(Cc4ccc5c(c4)OCO5)CC3)c(C)c2c1=O | 30* | 6 | 7 | 0.3 | -15
COC(=O)C(C)(C)ONC(=O)Nc1ccccc1Cl | 39* | 1 | 12 | 0.84 | -8
CC[C@@H]1C=C(C)C[C@H](C)C[C@H](OC)[C@H]2O[C@@](O)(C(=O)C(=O)N3CCCC[C@H]3C(=O)O[C@H](/C(C)=C/[C@@H]3CC[C@@H](O)[C@H](OC)C3)[C@H](C)[C@@H](O)CC1=O)[C@H](C)C[C@@H]2OC | 89* | 18 | -25 | -0.64 | 105*
CC(=O)Nc1nc(-c2ccccc2)c(-c2ccccc2)o1 | 1 | 5 | 6 | -1.7 | .
CC(C)(C)C1=NN(CC(=O)N2CCSCC2)C(=O)c2cc3sccc3n2C1 | . | 16 | -3 | . | .
O=C(CN1CCN(Cc2ccccc2)CC1)NCCNc1ccc([N+](=O)[O-])cn1 | 51* | 9 | -3 | . | -18
CCN(CC)c1ccc2cc(-c3nc(-c4ccc(OC)cc4)cs3)c(=O)oc2c1 | 42* | 4 | 4 | i | 97*
O=C(OC(C(=O)Nc1cccc(C(F)(F)F)c1)c1ccccc1)C1CCCCC1 (configuration not stated) | 37* | 1 | -11 | 0.51 | 30*
COc1ccc(-c2c(C)[nH]n3c(=O)c(Cc4ccccc4)c(C)nc23)cc1OC | 1 | 8 | -10 | -0.64 | .
CCOC(=O)c1ccc(Oc2cn[nH]c2-c2ccc(O)cc2O)cc1 | 29* | 14 | -34 | -1.3 | -16
S=C(NCc1ccco1)Nc1ccccc1 | -2 | 5 | -1 | -1.6 | .
CCN(Cc1ccccc1)C(c1ccc(Cl)cc1)c1nnnn1C(C)(C)C (configuration not stated) | . | 3 | 31 | -0.0032 | .

Screening data (PubChem BioAssay)
